Data taken from ChEMBL document CHEMBL4888484, “Replenishing the malaria drug discovery pipeline: Screening and hit evaluation of the MMV Hit Generation Library 1 (HGL1) against asexual blood stage Plasmodium falciparum ,using a nano luciferase reporter read-out” (2022).
About 540 (0.36%) of roughly 150,000 compounds showed an effect of 50% or more. Only a selection was taken, and strong results are over-represented in it overall.

test system: Plasmodium falciparum; test: Primary screen in NF54 nanoGlo assay, in single point, at 2uM, 72h; a lower Z score goes with more inhibition; type: functional, Erythrocyte; conditions: timepoint 72 hour

SMILES | % Inhibition [%] | Z score
COc1ccc(Br)c(S(=O)(=O)NCC2(C)CCC2)c1 | 1 | -0.23
COc1ccccc1C(C)(C)c1noc([C@@]2(C)CCNC(=O)C2)n1 | -3 | 0.4
Cc1ccccc1-c1oc(C)c(C)[n+]1[O-] | 2 | -0.28
CC(C)(C)OC(=O)N1CCN(c2nnc(NC(=O)c3c(F)cccc3F)[nH]2)CC1 | -14 | 1.7
C#CCOCC(O)CN(Cc1c(-c2ccccc2)noc1N1CCC(C)CC1)CC1CCCO1 (stereo unspecified) | 59 | 1.43
Cc1cc(F)ccc1C(=O)NCc1nnc(C)n1C1CC1 | -2 | 0.34
Cc1c(C2=NO[C@H]3C(=O)N(c4ccc5ccccc5c4)C(=O)[C@@H]23)cnn1C | 50 | -5.99
Cc1ccc(S(=O)(=O)c2c(N)n(-c3ccc4c(c3)OCCO4)c3nc4ccccc4nc23)cc1 | 6 | -0.5
Cc1ccc(S(=O)(=O)c2cn(Cc3ccccc3)c3cc(N4CCCCC4)c(F)cc3c2=O)cc1 | -24 | 2.28
CC(C)CC(=O)N(Cc1nccn1Cc1ccc(Cl)cc1Cl)CC1CC1 | -8 | 0.76
O=C(Nc1cccnc1)c1ccc(-c2ccc(Cl)c(Cl)c2)o1 | 64 | -16.5
NCc1cccc(C(=O)N2CCc3cc4ccc3[C@@H]2c2cccc(c2)OCCCNC(=O)c2cc(ccc2O)O4)c1 | 86 | -13.81
CCn1c(CCc2cccc(NC(=O)Nc3ccccc3)c2)nc2ccccc21 | 1 | -0.11
CCn1ncc(C(CC(=O)c2ccccc2)CC(=O)c2ccccc2)c1C | -8 | 1.07
Cc1cc[n+]2c(-c3ccccc3)cc(-c3ccccc3)nc2c1 | 60 | -11.27
C[C@H]1[C@@H]2[C@@H](O)C([C@H](C)C(=O)NC3CCCCC3)CC[C@@]2(C)CC[C@@H]1NC(=O)CC(C)(C)C (stereo partly specified) | 69 | -5.14
CC(=O)Nc1c(-c2ccc(F)cc2)c(C)nn1-c1ccc(C(=O)Nc2cccc(F)c2)cc1 | -5 | 0.93
CCOc1c(Br)cc(Cl)cc1NCC(=O)NC(=O)NCC(C)C | -7 | 1.36
CC(C)c1nccn1CC(=O)NC(C1CC1)C1CC1 | 1 | -0.12
O=C(N[C@H](c1ccccc1F)C1CCCC1)C1CCN(C(=O)c2ccco2)CC1 | -9 | 0.87
Cc1ccc([C@H](C)NC(=O)CCc2ccc3[nH]cnc3c2)cc1 | -2 | 0.33
CCOC(=O)c1nccc(C#N)c1Cl | 40 | -5.19
CCN1CCN(Cc2cc3cc4c(cc3nc2-c2ccc(Cl)cc2)OCO4)CC1 | -10 | 1.95
CCN(CC)CC(O)COc1c(Br)cc(C(C)(C)c2cc(Br)c(OCC(O)CN(CC)CC)c(Br)c2)cc1Br (stereo unspecified) | 99 | -13.36
Cn1ccnc1[C@@H]1CCCN1Cc1nccn1Cc1ccccc1 | 50 | -4.75
CC(C)Cc1cnc(NC(=O)N[C@@]2(C)CCOC2)s1 | 8 | -1.23
CCOC(=O)N1CCC(NC(=O)c2coc(NC(=O)Cc3c(C)noc3C)n2)CC1 | 18 | -2.53

SMILES | % Inhibition [%] | Z score
CC(NC(CC1CCC1)c1ccccc1)c1cn(C)nn1 (stereo unspecified) | 6 | -0.82
Cc1cc([C@@H]2CCCCN2CCn2cc(Cl)cn2)no1 | -11 | 1.54
CN1CCN(C2(CNc3ccnc4ccccc34)CCCC2)CC1 | 99 | -9.07
O=C(c1nnn(-c2ccccc2Cl)c1-c1cccnc1)N1CCC(Cc2ccccc2)CC1 | 40 | -5.19
COc1ccccc1COC(=O)Nc1c(C)nn(C)c1Cl | 2 | -0.32
Cc1cc(N2CC(OCc3ccccc3)C2)nc(Nc2cccc(O)c2)n1 | 91 | -12.9
CNC(=O)Nc1cccc(NC(=O)c2cncc(-c3cnn(C)c3)c2)c1 | 24 | -3.15
CC(=O)c1ccccc1C(=O)NCCCc1ncc[nH]1 | -9 | 1.13
CCN(CCn1cccn1)Cc1cncn1C1CC1 | -7 | 1.49
Cc1noc(C)c1S(=O)(=O)NC1(C(=O)Nc2ccsc2)CCCC1 | -8 | 1.08
COc1ccc(-c2nc(C)c(C(=O)Nc3n[nH]c(CC(C)C)n3)s2)cc1OC | 15 | -2.32
c1ccc2c(c1)CCCC2N1CCCC(Cn2cncn2)C1 (stereo unspecified) | -9 | 1.31
COC[C@H]1CCN(c2nc(-c3ccccn3)nc3c2CCNCC3)C1 | -2 | 0.41
Cc1cc(C)nc(NC[C@H]2CCCO2)n1 | -5 | 0.64
FC(F)(F)c1cccc(Nc2c3ccccc3nc3ccccc23)c1 | 10 | -0.85
Cn1cnc2c(NCC(=O)N3CCN(c4ccccc4)CC3)ncnc21 | -1 | 0.15
COc1c2c(cc3c1[C@H](CC(=O)Cc1ccccc1)[N+](C)(C)CC3)OCO2 | -1 | 0.08
O=C(CNC(=O)c1cnccn1)NCCc1c[nH]c2ccc(F)cc12 | -5 | 0.67
c1cc(Oc2ccc3nnnn3n2)cc(-c2nnco2)c1 | -14 | 1.28
CCCN(CCC)C(=O)CN1CCN(Cc2ccc3c(c2)CCO3)CC1 | -11 | 1.43
O=C(c1n[nH]c2c1CCc1ccccc1-2)N1CCCCCC1 | -15 | 1.3
COc1ccc(CCNC(=O)N2CC=C(C(F)(F)F)CC2)cc1F | 6 | -1.17
O=C1N[C@H]2C[C@@H](C(=O)NC[C@H]3O[C@H](CCOc4cc(-c5ccccc5)ccc41)CC[C@@H]3O)N(Cc1ccc(Cl)c(F)c1)C2 | 37 | -4.16
CC[C@H]1CCCCCN1C(=O)c1ccnc(OC2CCC2)c1 | -5 | 0.5
Cc1cccc(NC(=O)CN2CC(=O)NC[C@H]2c2ccccc2)c1C | -6 | 0.77
Cc1ccc2nc(-c3cc4ccccc4o3)cn2c1 | 61 | -5.65
